We go through five compounds from PubChem BioAssay.

In assay [1] the test system is Human papillomavirus type 1a protein E7 (residues 44-93). Description: small molecules binding HPV E7 44-93 – biochemical, small-molecule microarray, residues 44-93, 635 nm fluorescence, primary screen (AID 1108).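 Note: E7 fragment applied at 1 µg/mL in TBST for 1 h at 4 C; score combines spot fluorescence with its signal to noise ratio.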 To be noted: fluorescence 635 nm, higher = more signal.
A short description of assay [2]: hepatitis C replication reporter changes, two-sided – Huh7 cells, luciferase reporter, HCV replication inhibitor project, primary screen (AID 1109).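 Note: huh7 hepatoma cells harbouring a luciferase neomycin HCV replicon reporter; luciferase luminescence as measure of HCV replicon replication; test concentration not given here.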 The conditions noted are these: Huh7 HCV replicon luciferase reporter, 48 h; higher = more signal. In general terms: A reporter such as luciferase makes a cellular process visible.
The target in assay [3] is Left-right determination factor 2 (Homo sapiens) (UniProt O00292). Description: small molecules binding LEFTY2 protein – biochemical, small-molecule microarray, 635 nm fluorescence scan, primary screen (AID 1110). To be noted: higher = more signal.
The target in assay [4] is Calmodulin-1 (Homo sapiens) (UniProt P0DP23). As to the kind of experiment: small molecules binding calmodulin-1 with EGTA – biochemical, small-molecule microarray, Cy5-labelled CALM1, profiling panel (AID 1111).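 Note: labelled calmodulin applied in Tris saline Tween buffer holding calcium plus EGTA and DTT.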 The conditions noted are these: Cy5-CALM1 binding fluorescence, higher = more signal.
Assay [5] shares this target. Description: small molecules binding Ca-loaded calmodulin-1 – biochemical, small-molecule microarray, Cy5-labelled CALM1, plus calcium, artefact control for SMM control-protein annotation, profiling panel (AID 1112).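 Note: score merges spot fluorescence with signal to noise from triplicate slides.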 The conditions noted are these: Cy5-CALM1 binding fluorescence, higher = more signal.
A short description of assay [6]: probe aWnt5a binding to arrayed compounds – biochemical, biotinylated probe, 635/667 nm fluorescence, primary screen (AID 1113).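 Note: score merges 667 nm fluorescence intensity with signal-to-noise per printed feature.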 The conditions noted are these: small-molecule microarray, higher = more signal.
The nature of assay [7]: probe aShh binding to arrayed compounds – biochemical, biotinylated probe, 635/667 nm fluorescence, primary screen (AID 1114).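 Note: probe is biotin-labelled aShh protein from a stem cell growth factor screen; measures binding of labelled protein to compounds printed on the slide; score merges feature fluorescence at 667 nm with signal-to-noise.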 The conditions noted are these: small-molecule microarray, higher = more signal.
Assay [8] can be described thus: probe aNog binding to arrayed compounds – biochemical, biotinylated probe, 635/667 nm fluorescence, primary screen (AID 1115).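 Note: probe is biotinylated aNog protein used at 0.15 µg/mL for 1 h at 4 C; z-score combines 667 nm fluorescence of each spot with its signal to noise.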 The conditions noted are these: small-molecule microarray, higher = more signal.
For assay [9], the target named is Torsin-1A-interacting protein 1 (Homo sapiens) (UniProt Q5JTV8). Description: compound microarray binding of lysate hLAP1 – cell lysate, small-molecule microarray, COS7 lysate, 635/667 nm fluorescence, primary screen (AID 1116). The conditions noted are these: 635 nm fluorescence, higher = more signal.
In assay [10] the target is Alpha-bungarotoxin (Bungarus multicinctus) (UniProt P60615). As to the kind of experiment: compounds binding labelled alpha-BTX control protein – biochemical, small-molecule microarray, Alexa647 label, 635/667 nm fluorescence, artefact control for SMM control protein annotation, profiling panel (AID 1117). To be noted: alpha-BTX-A647 binding fluorescence, higher = more signal.

Another assay has as its target Albumin (Bos taurus) (UniProt P02769). Description: compounds binding labelled BSA control protein – biochemical, small-molecule microarray, Alexa647 label, 635/667 nm fluorescence, artefact control for SMM control protein annotation, profiling panel (AID 1118).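 Note: score merges 667 nm emission intensity and signal-to-noise per printed compound spot.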 The conditions noted are these: BSA-A647 binding, fluorescence 635 nm, higher = more signal.
Assay [11] can be described thus: probe aXIP binding to arrayed compounds – biochemical, NeuroSMM set, 635/667 nm fluorescence, primary screen (AID 1119).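 Note: probe is the protein aXip251-270 applied at 1 µg/mL to compound-printed slides; binding of probe to printed compounds measured as 667 nm fluorescence plus signal to noise.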 To be noted: small-molecule microarray, higher = more signal, called active from +8 up or from −8 down.
Assay [12] can be described thus: probe aNOTCH3 binding on compound microarray – biochemical, small-molecule microarray, 635/667 nm fluorescence, primary screen (AID 1120).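 Note: probe is a biotin-tagged antibody raised against NOTCH3 rather than NOTCH3 protein; score merges spot fluorescence near 667 nm with spot signal to noise.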 To be noted: higher = more signal.
Assay [13] in a line: probe aNOTCH2 binding on compound microarray – biochemical, small-molecule microarray, 635/667 nm fluorescence, primary screen (AID 1121).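 Note: score merges feature fluorescence read at 667 nm with its signal to noise.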 The conditions noted are these: higher = more signal.
Assay [14] addresses Carbonic anhydrase 2 (Homo sapiens) (UniProt P00918). Description: compounds binding carbonic anhydrase 2 – biochemical, small-molecule microarray, Alexa647-labelled CAII, profiling panel (AID 1122). To be noted: CAII-A647 binding fluorescence, higher = more signal.
Assay [15] is described as follows: COS7 lysate on small-molecule microarray, probe aHis, 635 nm (AID 1123).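 Note: z-score combines 667nm fluorescence intensity with signal-to-noise per printed compound spot.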 The conditions noted are these: COS7 cell lysate, fluorescence, higher = more signal.
Assay [16] in a line: probe aLAP1 signal on lysate-treated microarray – cell lysate, small-molecule microarray, COS7 lysate, primary screen (AID 1124).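 Note: lysate comes from COS7 cells expressing LAP1 and is applied at 0.3 µg/mL; score merges spot fluorescence near 667 nm with signal-to-noise over triplicate slides.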 The conditions noted are these: probe aLAP1, fluorescence, higher = more signal.
A further assay concerns Sam68 (KHDRBS1). As to the kind of experiment: compounds binding KHDRBS1 protein – biochemical, small-molecule microarray, 635 nm fluorescence, primary screen (AID 1125).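 Note: score merges 667 nm channel intensity with signal to noise over triplicate slides.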 The conditions noted are these: higher = more signal.
The subject of assay [17] is Chordin-like protein 2 (CHRDL2). As to the kind of experiment: compounds binding chordin-like 2 – biochemical, small-molecule microarray, 635 nm fluorescence, primary screen (AID 1126).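 Note: printed compound slides probed with Chrdl2 protein at 4 µg/mL for 1 h at 4 C; score merges 667 nm emission intensity with signal to noise over three replicate slides.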 The conditions noted are these: fluorescence 635 nm, higher = more signal.
Assay [18] concerns the target Concanavalin-A (Canavalia ensiformis) (UniProt P02866). As to the kind of experiment: compounds binding concanavalin A lectin – biochemical, small-molecule microarray, Alexa647 label, 635 nm, artefact control for SMM control protein annotation, primary screen (AID 1127).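 Note: z combines 667 nm emission intensity with signal-to-noise across three replicate slides.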 The conditions noted are these: ConA-A647 binding fluorescence, higher = more signal.

Activity calls are given as the source filed them.

Sequence of Left-right determination factor 2 (Homo sapiens) (O00292 whole entry, looked up): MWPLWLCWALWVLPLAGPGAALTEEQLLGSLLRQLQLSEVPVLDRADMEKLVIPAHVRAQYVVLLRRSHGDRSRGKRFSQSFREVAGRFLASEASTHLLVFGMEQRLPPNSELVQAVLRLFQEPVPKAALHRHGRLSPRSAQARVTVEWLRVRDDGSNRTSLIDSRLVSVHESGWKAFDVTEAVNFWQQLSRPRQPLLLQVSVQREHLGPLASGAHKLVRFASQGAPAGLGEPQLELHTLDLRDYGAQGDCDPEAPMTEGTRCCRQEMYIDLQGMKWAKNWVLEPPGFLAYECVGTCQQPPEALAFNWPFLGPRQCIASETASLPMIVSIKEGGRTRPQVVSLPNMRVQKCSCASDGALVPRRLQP
Sequence of Alpha-bungarotoxin (Bungarus multicinctus) (P60615 whole entry, looked up): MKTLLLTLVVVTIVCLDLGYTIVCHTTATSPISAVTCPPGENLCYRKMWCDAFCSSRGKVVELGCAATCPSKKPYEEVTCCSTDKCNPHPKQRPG
Sequence of Torsin-1A-interacting protein 1 (Homo sapiens) (Q5JTV8 whole entry, looked up): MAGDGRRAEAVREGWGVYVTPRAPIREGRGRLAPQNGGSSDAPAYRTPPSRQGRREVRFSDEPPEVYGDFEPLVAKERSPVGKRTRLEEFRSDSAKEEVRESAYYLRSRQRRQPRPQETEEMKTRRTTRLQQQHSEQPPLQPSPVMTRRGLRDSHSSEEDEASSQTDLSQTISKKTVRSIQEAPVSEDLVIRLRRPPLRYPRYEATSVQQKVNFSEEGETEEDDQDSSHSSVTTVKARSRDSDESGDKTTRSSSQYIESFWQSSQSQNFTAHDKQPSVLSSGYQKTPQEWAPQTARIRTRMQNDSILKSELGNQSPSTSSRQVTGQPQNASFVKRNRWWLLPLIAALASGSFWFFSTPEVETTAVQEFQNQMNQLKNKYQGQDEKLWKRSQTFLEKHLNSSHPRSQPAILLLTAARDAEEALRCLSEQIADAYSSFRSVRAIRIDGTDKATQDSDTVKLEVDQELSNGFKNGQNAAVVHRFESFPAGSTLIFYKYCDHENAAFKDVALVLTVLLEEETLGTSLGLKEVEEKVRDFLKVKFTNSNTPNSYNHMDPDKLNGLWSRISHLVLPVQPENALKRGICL
Sequence of Albumin (Bos taurus) (P02769 whole entry, looked up): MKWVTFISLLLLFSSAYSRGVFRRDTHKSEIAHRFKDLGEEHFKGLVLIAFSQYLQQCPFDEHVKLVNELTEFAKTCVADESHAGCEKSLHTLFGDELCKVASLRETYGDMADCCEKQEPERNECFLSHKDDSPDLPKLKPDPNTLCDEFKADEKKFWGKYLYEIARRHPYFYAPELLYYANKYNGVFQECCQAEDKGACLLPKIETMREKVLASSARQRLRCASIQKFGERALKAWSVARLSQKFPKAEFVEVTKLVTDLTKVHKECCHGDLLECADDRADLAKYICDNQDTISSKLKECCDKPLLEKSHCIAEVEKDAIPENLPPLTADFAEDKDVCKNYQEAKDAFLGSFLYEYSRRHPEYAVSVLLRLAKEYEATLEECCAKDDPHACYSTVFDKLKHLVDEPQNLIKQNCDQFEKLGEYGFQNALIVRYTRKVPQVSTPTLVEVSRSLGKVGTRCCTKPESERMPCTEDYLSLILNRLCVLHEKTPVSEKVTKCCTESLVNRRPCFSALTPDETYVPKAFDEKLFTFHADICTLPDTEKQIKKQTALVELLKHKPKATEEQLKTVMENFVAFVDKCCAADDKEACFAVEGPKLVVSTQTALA
Sequence of Concanavalin-A (Canavalia ensiformis) (P02866 whole entry, looked up): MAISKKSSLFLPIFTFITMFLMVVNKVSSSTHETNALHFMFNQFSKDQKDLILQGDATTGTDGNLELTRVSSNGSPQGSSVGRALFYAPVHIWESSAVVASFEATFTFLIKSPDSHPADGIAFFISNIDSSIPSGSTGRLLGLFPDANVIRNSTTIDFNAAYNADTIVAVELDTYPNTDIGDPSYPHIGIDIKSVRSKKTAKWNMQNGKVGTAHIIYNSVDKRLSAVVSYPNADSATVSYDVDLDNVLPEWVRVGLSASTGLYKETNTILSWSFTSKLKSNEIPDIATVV

For the compound `O=C1[C@H]2[C@H]3[C@H](O)[C@H](O)CC(=NOCc4ccccc4)[C@@H]3CC[C@H]2C(=O)N1c1cccc(Oc2ccccc2)c1`, the composite z-score is 1.32 in [1]; -0.0065 in assay [3]; -0.0299 in assay [4]; -0.699 in assay [5]; -0.096 in assay [6]; 0.0639 in assay [7]. Moreover, the composite z-score in assay [8] was 0.0051; in assay [9] it was 0.902; in assay [10], 0.626; with Albumin (Bos taurus), 0.446; in assay [12], -0.119; in [13] it was -0.147. For the same compound, the composite z-score in [14] was determined as 0.146; in [15] it was 0.536; in assay [16] it was 0.397; with Sam68 (KHDRBS1), 1.32; in assay [17], 0.0204; in assay [18], 0.335. In [2], this compound gave a z-score of 0.0134. Also, the composite Z-score in assay [11] was 0.0894 (inactive).

For the compound `CC#CCOCCC=C1c2ccccc2[C@@H](OC)[C@@H]1C`, the composite z-score in assay [1] is -1.14; in assay [3] it was 0.0778; in assay [4], -1.06; in assay [5] it was -1.18; in assay [6], -0.0977; in [7], -0.138. Also, the composite z-score is -0.209 in assay [8]; 0.139 in assay [9]; -0.0725 in [10]; 0.556 with Albumin (Bos taurus); -0.128 in assay [12]; -0.101 in assay [13]. The composite z-score is 0.336 in assay [14]; -0.336 in [15]; -0.0059 in assay [16]; 0.151 in the assay with Sam68 (KHDRBS1); 0.337 in assay [17]; -0.515 in assay [18]. Moreover, the z-score in [2] was -0.692. The composite Z-score in assay [11] is 0.549 (inactive).

In the case of `COC(=O)[C@@H]1CC[C@H](C)[C@@H](c2ccc(Br)cc2)N1C[C@@H](O)CN=[N+]=[N-]`, the composite z-score is 0.29 in assay [1]; 0.445 in assay [3]; -0.178 in assay [4]; -0.437 in [5]; -0.0403 in [6]; 0.0494 in [7]. In addition, the composite z-score is -0.0103 in [8]; 0.289 in assay [9]; -0.291 in assay [10]; -0.236 with Albumin (Bos taurus); 0.0016 in assay [12]; -0.18 in assay [13]. Moreover, the composite z-score in assay [14] was -0.0121; in assay [15], 0.23; in assay [16], 0.546; in the assay on Sam68 (KHDRBS1) it was 0.56; in assay [17] it was 0.401; in assay [18], -0.0032. In [2], this compound came in with a z-score of -0.779. Also, the composite Z-score in [11] is -0.509 (inactive).

For the compound `CON(C)C(=O)c1nnc2c(n1)[nH]c1ccccc12`, the composite z-score was -0.186 in assay [1]; 0.414 in assay [3]; -0.15 in assay [4]; -0.229 in assay [5]; -0.148 in assay [6]; -0.23 in [7]. Besides, the composite z-score in assay [8] is -0.33; in assay [9] it was 2.14; in assay [10] it was 0.573; with Albumin (Bos taurus), 0.795; in [12], -0.0765; in assay [13], -0.167. The composite z-score came to 0.464 in assay [14]; 0.128 in assay [15]; 1.02 in assay [16]; 0.129 in the assay on Sam68 (KHDRBS1); 0.493 in assay [17]; 0.293 in [18]. Also, the z-score in assay [2] was 2.27. For the same compound, the composite Z-score in [11] was 0.0617 (inactive).

On to `CC(=O)OC[C@H]1O[C@H](CC=NO[C@@H](C)c2cn([C@H](CO)Cc3ccccc3)nn2)C=C[C@@H]1OC(C)=O`, for which the composite z-score in [1] was 0.949; in [3] it was 0.656; in assay [4], -0.16; in [5], -0.174; in assay [6], -0.176; in assay [7], 0.194. The composite z-score in [8] is 0.158; in assay [9], 1.03; in [10] it was 1.56; in the assay with Albumin (Bos taurus), 0.447; in assay [12], 0.0517; in assay [13] it was -0.0798. Moreover, the composite z-score was found to be 0.342 in assay [14]; 1.34 in assay [15]; 0.0198 in assay [16]; 0.987 in the assay with Sam68 (KHDRBS1); 0.394 in assay [17]; 0.506 in assay [18]. The same compound yielded a z-score in assay [2] of -1.02. In addition, in [11], the composite Z-score was 0.0225 (inactive).
